# Assay results reported in PubChem BioAssay.
# “And” between values parts separate entries of the source, which are not always exact repeats. Equal values may be shown once. Inconclusive results are not listed. For part of these data: Results with a measured potency or affinity are listed apart. The source made the active and inactive calls. Unless noted, the limit is not given here; nearly all actives have AC50 up to about 26 µM.
# Key:
# [1] = compounds altering circadian rhythm period length – cell-based, LOPAC library, luminescence reporter (AID 2774; call rule not given here;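 also: values are relative to mean of DMSO wells on each plate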); conditions: circadian reporter cells, at 7 µM, actives lie on both sides
# [2] = tested on: Hepatitis C virus NS3 helicase; assay: blockers of NS3h binding to ssDNA – biochemical, fluorescence polarization, LOPAC1280 library, primary screen (AID 687035; in the data active = inhibition above about 37%); conditions: Purified HCV NS3 helicase, Cy5-dT15 ssDNA binding fluorescence polarization; stronger effect = higher value; concentration not given here
# [3] = compounds altering Cy5-DNA-NS3h complex signal – biochemical, LOPAC1280, artefact control for HCV NS3 helicase inhibitor project (AID 687037; call rule not given here); conditions: Cy5-DNA-NS3h complex fluorescence interference counterscreen
# [4] = EMT-state selective cytotoxicity in co-culture – imaging, PC-3E GFP, TEM4-18 mCherry, primary screen (AID 1345086;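 active = compounds killing one labelled cell type while sparing the other, by normalised counts and ratio limits, not self-fluorescent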;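 as to all read-outs here: cells exposed to compound for 72 h before imaging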;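 as to red/green cell ratio (normalised): normalised mesenchymal count divided by normalised epithelial count so high means epithelial killing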); conditions: PC-3E GFP / TEM4-18 mCherry co-culture, imaging cell counts, at 1 µM; for red/green cell ratio (normalised): actives lie on both sides, counts scaled to control wells, 1 = unselective
# [5] = viability loss in pontine glioma line – cell-based, SU-DIPG-XVII, MIPE5.0, CellTiter-Glo, qHTS, dose response (AID 1347060); conditions: CellTiter-Glo ATP luminescence;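 as to AC50: cells exposed to compound for 48 hours before viability readout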
# [6] = viability loss in pontine glioma line – cell-based, SU-DIPG-XIII, MIPE4.0, CellTiter-Glo, qHTS, dose response (AID 1347061; cut-off not given, nearly all actives have AC50 up to about 37 µM;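 also: cells exposed to compound for 48 hours before readout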); conditions: CellTiter-Glo ATP luminescence
# [7] = viability loss in pontine glioma line – cell-based, JHH-DIPG-1, MIPE4.0, CellTiter-Glo, qHTS, dose response (AID 1347062; cut-off not given, nearly all actives have AC50 up to about 27 µM); conditions: JHH-DIPG-1 viability, CellTiter-Glo ATP luminescence
# [8] = viability loss in pontine glioma line – cell-based, SU-DIPG-IV, MIPE4.0, CellTiter-Glo, qHTS, dose response (AID 1347063; cut-off not given, nearly all actives have AC50 up to about 30 µM;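 also: compound exposure lasted 48 hours before the viability readout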); conditions: CellTiter-Glo ATP luminescence
# [9] = viability loss in pontine glioma line – cell-based, SU-DIPG-XXV, MIPE5.0, CellTiter-Glo, qHTS, dose response (AID 1347065); conditions: CellTiter-Glo ATP luminescence;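 also: cells exposed to compound for 48 hours before ATP readout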
# [10] = growth inhibition of DIPG cells – cell-based, MIPE4.0 library, CellTiter-Glo luminescence, qHTS (AID 1347066; cut-off not given, nearly all actives have AC50 up to about 30 µM;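 also: cells exposed to compound for 48 hours before readout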); conditions: SU-DIPG-VI viability, CellTiter-Glo ATP luminescence
# [11] = JHH-DIPG-1 glioma cell viability, MIPE5.0 library, CellTiter-Glo luminescence, qHTS (AID 1347067); conditions: JHH-DIPG-1 glioma viability, CellTiter-Glo ATP luminescence;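 also: cells exposed to compound for 48 hours before readout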
# [12] = growth inhibition of DIPG cells – cell-based, MIPE5.0 library, qHTS (AID 1347068; cut-off not given, nearly all actives have IC50 up to about 30 µM); conditions: SU-DIPG-XXV viability
# [13] = viability loss with induced miR-34 in A549 – imaging, A549 dox-inducible miR-34, nuclei and caspase counts, primary screen (AID 1347080;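 active = compounds whose cell count with miR-34 switched on is under 0.7 times the count with it off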); conditions: A549 miR-34 inducible, Hoechst nuclei count, 48 h
# [14] = blockers of cellular phospholipid synthesis – cell-based, LOPAC library, screen 4, primary screen (AID 1347384; call rule not given here); conditions: animal cells, phospholipid biosynthesis inhibition screen; at 10 µM
# [15] = galactose survival enhancers in mitochondrial complex I cybrids – cell-based, galactose medium, ATP luminescence, primary screen (AID 1645843;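 active = z-score of at least 1.8 in each of two replicates, scored against plate mean and spread of sample wells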;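 also: positive z means more ATP and so rescue of galactose-driven cybrid death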); conditions: complex I mutant cybrid cells, 72 h, stronger effect = higher value
# [16] = blockers of polyQ-driven CASP3 activation – cell-based (AID 1583); conditions: polyglutamine-induced caspase-3 activation, cell assay; stronger effect = higher value;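 tested at 10 µM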
# [17] = yeast 75Q aggregation reduction – 75Q-TubU reporter (AID 1593); conditions: Yeast 75Q polyglutamine aggregation reporter
# [18] = restoration of touch response, mutant HTT neurons – whole organism, C. elegans mechanosensory neurons, N-terminal huntingtin (AID 1599); conditions: C. elegans polyQ-huntingtin mechanosensory neurons, stronger effect = higher value
# [19] = blockers of cytochrome c efflux from mitochondria – biochemical, purified mitochondria (AID 1603); conditions: stronger effect = lower value;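 also: mouse liver mitochondria challenged with calcium chloride; signal normalized to the plate average as 100%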
# [20] = polyglutamine aggregate formation blockers (AID 1604); conditions: polyglutamine-induced protein aggregation inhibition assay; stronger effect = higher value; tested at 2.5 µM
# [21] = glutamate transport activators, MN-1 cells, MN-1 cell line (AID 1612); conditions: MN-1 motor neuron cells, stronger effect = higher value;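 also: tested at 1 µM final; 0% = mean of DMSO vehicle wells on each plate; positive means more glutamate uptake than control and negative means less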
# [22] = 75Q-TubH aggregate inhibition, S. cerevisiae, yeast (AID 1616); conditions: S. cerevisiae 75Q-TubH polyglutamine aggregation suppression; stronger effect = higher value
# [23] = P. berghei load reduction in hepatocytes – cell-based, HepG2, luciferase luminescence, HepG2 viability, primary screen (AID 624349; in the data active = parasite load remaining mostly below about 12%, no sharp cut-off; inactive = mostly above about 10%;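 also: 100% = mean of DMSO negative control wells on the same plate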); conditions: P. berghei liver stage in HepG2, luciferase luminescence, concentration not given here; parasite load remaining: stronger effect = lower value; viability: measured here: HepG2 viability without parasites
# [24] = target: NAD(+) hydrolase SARM1 (Homo sapiens) (UniProt Q6SZW1); assay: blocking NAD cleavage by SARM1 SAM-TIR – cell lysate, NAD-Glo luminescence (AID 1508614;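 active = compound whose remaining NAD level is above about 45 nM, limit read from the data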;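 also: higher remaining NAD means stronger inhibition of SARM1 NADase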); conditions: SAM-TIR HEK293T lysate NADase, at 1 µM, stronger effect = higher value
# Sequence of NAD(+) hydrolase SARM1 (Homo sapiens) (Q6SZW1 whole entry, looked up, the tested form may be a part): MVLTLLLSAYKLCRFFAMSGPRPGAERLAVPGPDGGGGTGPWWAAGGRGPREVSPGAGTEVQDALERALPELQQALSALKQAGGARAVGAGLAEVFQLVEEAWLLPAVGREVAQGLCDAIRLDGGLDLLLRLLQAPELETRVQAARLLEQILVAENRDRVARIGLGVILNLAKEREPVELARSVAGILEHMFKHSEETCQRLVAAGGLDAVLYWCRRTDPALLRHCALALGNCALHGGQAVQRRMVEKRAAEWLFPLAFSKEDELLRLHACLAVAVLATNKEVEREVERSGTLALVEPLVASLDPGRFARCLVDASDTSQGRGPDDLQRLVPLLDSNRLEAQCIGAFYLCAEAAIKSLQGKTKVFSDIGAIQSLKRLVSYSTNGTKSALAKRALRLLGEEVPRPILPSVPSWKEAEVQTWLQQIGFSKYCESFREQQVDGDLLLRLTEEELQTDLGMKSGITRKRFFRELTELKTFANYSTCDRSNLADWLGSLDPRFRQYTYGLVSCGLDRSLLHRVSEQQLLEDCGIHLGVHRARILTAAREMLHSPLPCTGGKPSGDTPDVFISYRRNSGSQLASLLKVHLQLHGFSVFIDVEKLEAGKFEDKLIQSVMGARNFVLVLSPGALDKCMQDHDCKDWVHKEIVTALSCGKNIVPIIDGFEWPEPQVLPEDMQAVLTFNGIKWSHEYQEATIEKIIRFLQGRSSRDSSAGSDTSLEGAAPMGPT
# [25] = target: Mitogen-activated protein kinase 7 (Homo sapiens) (UniProt Q13164); assay: Gal4-ERK5 driven luciferase induction – cell-based, HTS, primary screen (AID 1508626;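 active = luciferase signal above three times the same-plate solvent-only control wells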;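 also: luciferase driven by Gal4-ERK5 fusion binding five Gal4 sites before minimal TATA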); conditions: HeLa Gal4-ERK5 transactivation, 18 h, at 5 µM, stronger effect = higher value
# Sequence of Mitogen-activated protein kinase 7 (Homo sapiens) (Q13164 whole entry, looked up, the tested form may be a part): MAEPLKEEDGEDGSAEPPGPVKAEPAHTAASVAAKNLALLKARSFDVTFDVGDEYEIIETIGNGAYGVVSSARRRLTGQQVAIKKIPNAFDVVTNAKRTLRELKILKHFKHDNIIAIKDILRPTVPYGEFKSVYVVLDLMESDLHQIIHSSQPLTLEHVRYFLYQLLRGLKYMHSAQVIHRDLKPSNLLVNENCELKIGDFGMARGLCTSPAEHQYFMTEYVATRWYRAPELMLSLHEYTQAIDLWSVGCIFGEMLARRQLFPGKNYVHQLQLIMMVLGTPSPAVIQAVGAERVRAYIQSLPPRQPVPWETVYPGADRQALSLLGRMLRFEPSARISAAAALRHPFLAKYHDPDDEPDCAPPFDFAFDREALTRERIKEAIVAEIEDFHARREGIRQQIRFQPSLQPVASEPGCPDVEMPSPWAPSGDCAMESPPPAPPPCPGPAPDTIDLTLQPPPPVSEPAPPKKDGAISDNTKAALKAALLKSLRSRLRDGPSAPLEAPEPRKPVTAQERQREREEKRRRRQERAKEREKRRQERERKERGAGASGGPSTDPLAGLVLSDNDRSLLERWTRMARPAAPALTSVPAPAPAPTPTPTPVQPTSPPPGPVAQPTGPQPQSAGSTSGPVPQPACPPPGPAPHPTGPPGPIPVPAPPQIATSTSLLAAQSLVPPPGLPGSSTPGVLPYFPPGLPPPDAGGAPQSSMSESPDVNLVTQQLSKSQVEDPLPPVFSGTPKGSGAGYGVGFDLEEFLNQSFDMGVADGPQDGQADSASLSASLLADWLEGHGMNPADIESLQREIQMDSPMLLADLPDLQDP
# [26] = viability loss in pontine glioma line – cell-based, SU-DIPG-XIII, MIPE5.0, CellTiter-Glo, qHTS, dose response (AID 1347064; cut-off not given, nearly all actives have AC50 up to about 23 µM;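 as to AC50: cells exposed to compound for 48 hours before the viability read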); conditions: CellTiter-Glo ATP luminescence
# [27] = chitosan synthesis blockers in C. neoformans – flow cytometry, Cibacron Brilliant Red staining (AID 1347148; call rule not given here;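 also: compound exposure lasted three days at 37 degrees C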); conditions: Cryptococcus neoformans chitosan, stronger effect = lower value; at 10 µM unless noted
# [28] = MELAS cybrid and Rieske KO viability enhancers – cell-based, MELAS cybrids, Rieske KO mouse fibroblasts, CellTiter-Glo, primary screen (AID 1508586;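 active = mean z-score across replicates of 1.96 or higher in either the MELAS or the Rieske mutant cell line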;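 also: z relative to plate mean and SD of compound and empty wells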); conditions: low glucose
# [29] = measured here: epithelial PC-3E GFP cell survival
# [30] = measured here: mesenchymal TEM4-18 mCherry cell survival
# [31] = stronger effect = lower value, cell number ratio, induced over uninduced
# [32] = measured here: relative caspase fold change +Dox/-Dox
# [33] = measured here: total cells with miR-34 induction, stronger effect = lower value
# [34] = measured here: total cells without miR-34 induction
# [35] = MELAS cybrid survival, CellTiter-Glo 48 h, stronger effect = higher value
# [36] = Rieske KO mouse fibroblast survival, CellTiter-Glo 72 h
smiles,measurement,setting,value
CCCCS(=N)(=O)CCC(N)C(=O)O (centres undefined),period change,[1],-0.105 h (inactive)
same,inhibition,[2],1% (inactive)
same,fluorescence ratio (interference),[3],1 (inactive)
same,red/green cell ratio (normalised),[4],0.93 (inactive)
same,normalised cell number,[4]; [29],0.89
same,normalised cell number,[4]; [30],0.83
same,outcome,[5],inactive
same,outcome,[6],inactive
same,outcome,[7],inactive
same,outcome,[8],inactive
same,outcome,[9],inactive
same,outcome,[10],inactive
same,outcome,[11],inactive
same,outcome,[12],inactive
same,fold change,[13]; [31],0.991 (inactive)
same,fold change,[13]; [32],1.82
same,cell count,[13]; [33],9560
same,cell count,[13]; [34],9650
same,outcome,[14],inactive
same,z-score,[15],-0.42 (inactive)
C=CC[C@@H]1/C=C(\C)C[C@H](C)C[C@H](OC)[C@H]2O[C@@](O)(C(=O)C(=O)N3CCCC[C@H]3C(=O)O[C@H](/C(C)=C/[C@@H]3CC[C@@H](O)[C@H](OC)C3)[C@H](C)[C@@H](O)CC1=O)[C@H](C)C[C@@H]2OC,inhibition,[16],-0.04%
same,score,[17],-0.08
same,rescue above control,[18],0
same,cytochrome c release ratio,[19],2.76
same,inhibition of aggregation,[20],0%
same,glutamate uptake change,[21],0%
same,aggregation suppression score,[22],0.207
same,parasite load remaining,[23],58.3% (inactive)
same,viability,[23],97.1%
same,red/green cell ratio (normalised),[4],1.19 (inactive)
same,normalised cell number,[4]; [29],0.77
same,normalised cell number,[4]; [30],0.91
same,AC50,[6],23.5 µM (active)
same,AC50,[8],1.18 µM (active)
same,AC50,[9],20.9 µM (active)
same,fold change,[13]; [31],1.03 (inactive) and 0.874 (inactive)
same,fold change,[13]; [32],1.61 and 2.51
same,cell count,[13]; [33],4360 and 8620
same,cell count,[13]; [34],4240 and 9860
same,remaining NAD,[24],10 nM (inactive)
same,luciferase signal,[25],68 AU (inactive)
Nc1nc(N)c2nc(CNc3ccc(C(=O)NC(CCC(=O)O)C(=O)O)cc3)cnc2n1 (centres undefined),period change,[1],-0.245 h (inactive)
same,parasite load remaining,[23],160% (inactive)
same,viability,[23],70.2%
same,inhibition,[2],-4% (inactive)
same,fluorescence ratio (interference),[3],0.9 (inactive)
same,red/green cell ratio (normalised),[4],0.95 (inactive)
same,normalised cell number,[4]; [29],1.01
same,normalised cell number,[4]; [30],0.96
same,AC50,[6],11.8 µM (active)
same,outcome,[10],inactive
same,outcome,[11],inactive
same,fold change,[13]; [31],1.22 (inactive)
same,fold change,[13]; [32],1.88
same,cell count,[13]; [33],2740
same,cell count,[13]; [34],2230
same,outcome,[14],inactive
same,z-score,[15],0.075 (inactive)
COC(=O)/C=C/C(=O)OC,red/green cell ratio (normalised),[4],1.23 (inactive)
same,normalised cell number,[4]; [29],0.84
same,normalised cell number,[4]; [30],1.04
same,outcome,[5],inactive
same,AC50,[6],14.8 µM (active)
same,AC50,[8],0.935 µM (active)
same,outcome,[26],inactive
same,outcome,[9],inactive
same,outcome,[10],inactive
same,outcome,[11],inactive
same,outcome,[12],inactive
same,fold change,[13]; [31],0.976 (inactive)
same,fold change,[13]; [32],1.01
same,cell count,[13]; [33],7550
same,cell count,[13]; [34],7740
same,remaining NAD,[24],10 nM (inactive)
CC(=O)NC(CS)C(=O)O (centres undefined),red/green cell ratio (normalised),[4],1.09 (inactive)
same,normalised cell number,[4]; [29],1.24
same,normalised cell number,[4]; [30],1.36
same,outcome,[5],inactive
same,outcome,[6],inactive
same,outcome,[7],inactive
same,outcome,[8],inactive
same,outcome,[9],inactive
same,outcome,[10],inactive
same,outcome,[11],inactive
same,outcome,[12],inactive
N#C[C@@H]1C[C@@H]2C[C@@H]2N1C(=O)[C@@H](N)C12CC3CC(CC(O)(C3)C1)C2,red/green cell ratio (normalised),[4],0.9 (inactive)
same,normalised cell number,[4]; [29],1.31
same,normalised cell number,[4]; [30],1.19
same,outcome,[5],inactive
same,outcome,[7],inactive
same,outcome,[8],inactive
same,outcome,[26],inactive
same,outcome,[9],inactive
same,outcome,[12],inactive
same,fold change,[13]; [31],0.886 (inactive)
same,fold change,[13]; [32],0.64
same,cell count,[13]; [33],8720
same,cell count,[13]; [34],9840
same,remaining NAD,[24],10 nM (inactive)
Cc1coc2c1C(=O)C(=O)c1c-2ccc2c1CCCC2(C)C,parasite load remaining,[23],23.1% (inactive)
same,viability,[23],97.5%
same,red/green cell ratio (normalised),[4],1.04 (inactive)
same,normalised cell number,[4]; [29],0.67
same,normalised cell number,[4]; [30],0.7
same,AC50,[5],5.9 µM (active)
same,outcome,[6],inactive
same,AC50,[8],3.32 µM (active)
same,AC50,[26],5.9 µM (active)
same,AC50,[9],16.6 µM (active)
same,AC50,[11],7.42 µM (active)
same,outcome,[12],inactive
same,fold change,[13]; [31],1.17 (inactive) and 1.16 (inactive) and 1.64 (inactive)
same,fold change,[13]; [32],1.11 and 0.52 and 0.868
same,cell count,[13]; [33],934 and 1820 and 2140
same,cell count,[13]; [34],800 and 1570 and 1300
same,fold fluorescence,[27],3.12 [at 169.9 µM] (inactive)
same,z-score,[28]; [35],0.593 (inactive) and 0.0182 (inactive)
same,z-score,[28]; [36],0.381 and 0.81
same,luciferase signal,[25],32 AU (inactive)
same,z-score,[15],-1.64 (inactive)
CC(C)C/C=C/C=C\C(=O)N[C@@H](CC(N)=O)C(=O)N[C@@H]1C(=O)N[C@H](c2ccc(O)cc2)C(=O)N[C@H](CCCN)C(=O)N[C@H]([C@H](C)O)C(=O)N[C@@H](c2ccc(O)cc2)C(=O)N[C@H](c2ccc(O)cc2)C(=O)N[C@@H]([C@H](C)O)C(=O)N[C@@H](Cc2ccccc2)C(=O)N[C@H](CCCN)C(=O)N[C@@H](c2ccc(O[C@@H]3O[C@H](CO)[C@H](O)[C@@H](O)[C@@H]3O[C@@H]3O[C@H](CO)[C@@H](O)[C@H](O)[C@H]3O)cc2)C(=O)NC(C(C)O)C(=O)N[C@@H](c2ccc(O)cc2)C(=O)NCC(=O)N[C@@H](CC(C)C)C(=O)N[C@H](C)C(=O)N[C@@H](c2ccc(O)c(Cl)c2)C(=O)O[C@@H]1C(N)=O (some centres undefined),red/green cell ratio (normalised),[4],0.89 (inactive)
same,normalised cell number,[4]; [29],1.04
same,normalised cell number,[4]; [30],0.93
same,fold change,[13]; [31],0.899 (inactive)
same,fold change,[13]; [32],0.946
same,cell count,[13]; [33],8820
same,cell count,[13]; [34],9820
CN1C(C(=O)Nc2ccccn2)=C(O)c2sc(Cl)cc2S1(=O)=O,red/green cell ratio (normalised),[4],0.78 (inactive)
same,normalised cell number,[4]; [29],1.13
same,normalised cell number,[4]; [30],0.88
same,outcome,[5],inactive
same,outcome,[7],inactive
same,outcome,[8],inactive
same,outcome,[9],inactive
same,outcome,[10],inactive
same,outcome,[11],inactive
same,outcome,[12],inactive
same,fold change,[13]; [31],0.905 (inactive) and 0.871 (inactive)
same,fold change,[13]; [32],0.83 and 0.817
same,cell count,[13]; [33],9030 and 7600
same,cell count,[13]; [34],9980 and 8730
same,z-score,[28]; [35],-0.192 (inactive)
same,z-score,[28]; [36],0.681
same,remaining NAD,[24],10 nM (inactive)
